D2 PAM-1 – HTS Assay for Positive Allosteric Modulators of the Human D2 Dopamine Receptor: Primary Screen for Potentiators; HEK293 T-REx D2, calcium flux, EC20 dopamine potentiation; potentiation, % at 10 µM; 340,000 compounds, 0.34% hits; AID 485347, 2010;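 active means potentiation over 3 SD above the plate norm, cut at about 30% in these data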; further: 0% is about no effect
Target sequence (P14416 whole entry, looked up): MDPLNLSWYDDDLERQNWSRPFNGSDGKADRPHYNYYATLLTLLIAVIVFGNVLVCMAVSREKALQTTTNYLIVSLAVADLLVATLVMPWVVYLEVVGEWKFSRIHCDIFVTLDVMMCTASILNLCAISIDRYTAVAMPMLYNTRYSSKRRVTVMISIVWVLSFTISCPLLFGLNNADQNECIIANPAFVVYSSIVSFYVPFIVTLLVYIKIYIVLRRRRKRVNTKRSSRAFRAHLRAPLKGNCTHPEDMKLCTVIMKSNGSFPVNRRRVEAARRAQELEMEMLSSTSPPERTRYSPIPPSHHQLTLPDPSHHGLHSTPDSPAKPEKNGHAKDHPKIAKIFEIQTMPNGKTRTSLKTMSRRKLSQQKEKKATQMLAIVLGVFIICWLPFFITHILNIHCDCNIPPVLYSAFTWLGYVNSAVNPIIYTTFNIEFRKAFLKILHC
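Primary screen. Calcium kinetics in induced HEK293 T-REx D2 cells: compound pre-addition 180 s, EC20 dopamine, 180 s more.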
D2 PAM-2 – Beta-Arrestin HTS for Positive Allosteric Modulators of the Human D2 Dopamine Receptor: Potentiators. potentiation, % (test concentration not listed). 360,000 compounds, 0.23% hits. DiscoveRx D2 beta-arrestin cells, luminescence, 90 min; 100% = 57 uM dopamine signal. AID 624464, 2012; in the data active means potentiation above about 50%
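PathHunter D2 cells, attached overnight at 37 deg C, received compound in DMSO plus dopamine at EC20 (50 nM final) for 90 min at 37 deg C. Beta-arrestin recruitment was read as luminescence after 1 h with detection reagent at ambient temperature.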
D2 antag – HTS Assay for Allosteric Antagonists of the Human D2 Dopamine Receptor: Primary Screen for Antagonists; AID 485344, 2010; inhibition, % at 10 µM; 340,000 compounds, 2% hits; D(2) dopamine receptor (Homo sapiens), P14416; HEK293 TREx D2 cells, calcium flux, dopamine EC80; in the data active means inhibition above about 30%; inactive means below that, where a call was filed; further: 0% is about no effect
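Compounds are added to dye-loaded, induced HEK293 T-REx cells coupled to calcium release via D2; after a 3 min kinetic read an EC80 dopamine stimulus is given and fluorescence is recorded for 3 more min.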
D2 ag-1 – HTS Assay for Allosteric Agonists of the Human D2 Dopamine Receptor: Primary Screen for Agonists | HEK293 T-REx D2 cells, calcium flux agonist mode | activation, % at 2 µM | 340,000 compounds, 0.53% hits;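 active means activation over 3 SD above normal in the single-dose calcium agonist read, cut at about 30% in these data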; further: 0% is about no effect
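HEK293 Trex D2 cells, tetracycline-induced, o/n 30 C 5% CO2; no-wash Ca dye, RT 30–90 min; 10-cycle baseline, 23 nl cpd added, kinetic Ca read 180 s; agonist hits = positive Ca response.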
D2 ag-2 – Beta-Arrestin HTS for Positive Allosteric Modulators of the Human D2 Dopamine Receptor: Agonists. 360,000 compounds, 0.084% hits. AID 624465, 2012. activation, % (no concentration beside the values). D(2) dopamine receptor (Homo sapiens), P14416. DiscoveRx PathHunter D2 beta-arrestin, luminescence, 90 min; 100% = 57 uM dopamine signal; in the data active means activation above about 40%
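DiscoveRx PathHunter D2 beta-arrestin cells (2,100/well) attached overnight, then compound-stimulated 90 min at 37 C in HBSS/10 mM HEPES/0.1% Tween-20 buffer; beta-galactosidase complementation read by luminescence after 1 h at ambient temperature. Dopamine 57 uM final (EC100) as control.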
Numbers without * were called inactive. Only some compounds are listed: those with a hit (about 2.4% of all), similar ones and a draw of the others.

How did COc1ccccc1C(=O)NCCC(=O)N1CC(C)OC(C)C1 (stereo not given) do in these assays?
D2 PAM-2: -1; D2 ag-2: -4

How did O=C(Cc1ccccc1)Nc1cccnc1 do in these assays?
D2 PAM-1: 11; D2 PAM-2: 0; D2 antag: -26; D2 ag-1: 3; D2 ag-2: -5

Results for COc1ccc(CCNC(=O)CSc2nc3ccccc3o2)cc1 ?
D2 PAM-1: 5; D2 PAM-2: 3; D2 antag: 39*; D2 ag-1: -1; D2 ag-2: -3

Results for COc1ccc(-c2nnc(SCC(=O)Nc3cc(C)on3)o2)cc1 ?
D2 PAM-1: 15; D2 PAM-2: -2; D2 antag: 36*; D2 ag-1: 2; D2 ag-2: -6

What do the screens show for `CCOC(=O)c1[nH]c2ccccc2c1NC(=O)c1cc(OCC)c(OCC)c(OCC)c1`?
D2 PAM-1: 4; D2 ag-1: 0

Results for Cc1ccc(-n2nc(C)c3c(C)cc(=O)n(CC(=O)NC(C)c4ccccc4)c32)cc1 (stereo not given) ?
D2 PAM-1: 10; D2 ag-1: 0

Results for COc1ccc(N(CC(=O)Nc2cccc(C(C)=O)c2)S(=O)(=O)c2ccccc2)c(OC)c1 ?
D2 PAM-1: 1; D2 ag-1: 0

Results for CCOc1ccc(N2C(=O)/C(=C/c3cc(OC)c(OC)c(OC)c3)N(CC(=O)OC)C2=S)cc1 ?
D2 PAM-1: 47*; D2 PAM-2: -1; D2 antag: -7; D2 ag-1: 2; D2 ag-2: -4

What do the screens show for `O=C(CN1C(=O)CSc2ccc(S(=O)(=O)N3CCOCC3)cc21)NCCCN1CCc2ccccc2C1`?
D2 PAM-1: -20; D2 PAM-2: -21; D2 antag: 47*; D2 ag-1: 1; D2 ag-2: 0

How did O=C(NCc1ccccc1F)C(=O)NCC1CCCN1S(=O)(=O)c1ccccc1 (stereo not given) do in these assays?
D2 PAM-1: -6; D2 PAM-2: -5; D2 antag: -9; D2 ag-1: 1; D2 ag-2: -1

Results for COc1ccc(S(=O)(=O)N2CCCC2CNC(=O)C(=O)NC2CCCC2)cc1 (stereo not given) ?
D2 PAM-2: 4; D2 ag-2: -1

What do the screens show for `O=C(Nc1cccc(Cl)c1)NC1CC2CCC(C1)N2Cc1ccco1` (stereo not given)?
D2 PAM-1: -35; D2 PAM-2: -4; D2 antag: 64*; D2 ag-1: 1; D2 ag-2: 1

What do the screens show for `COc1cccc(OC)c1C(=O)OCC(=O)NC1CCCCCC1`?
D2 PAM-1: -4; D2 PAM-2: -9; D2 antag: 82*; D2 ag-1: 1; D2 ag-2: -1

What do the screens show for `CCCNC(=S)NC1CC2CCCC(C1)N2Cc1ccc(F)cc1` (stereo not given)?
D2 PAM-1: -21; D2 PAM-2: -78; D2 antag: 81*; D2 ag-1: 0; D2 ag-2: 0

Results for CCOC(=O)C1C(=O)Nc2nc(C)nn2C1c1ccccc1 (stereo not given) ?
D2 PAM-1: 5; D2 PAM-2: -13; D2 antag: 42*; D2 ag-1: 1; D2 ag-2: -2

Results for Cc1ccc(C(=O)NCc2ccccc2CN2CCCC2)cc1S(=O)(=O)N1CCOCC1 ?
D2 PAM-1: -28; D2 PAM-2: -31; D2 antag: 51*; D2 ag-1: 0; D2 ag-2: -1

What do the screens show for `Cc1cnc(NC(=O)CCNC(=O)c2ccc([N+](=O)[O-])cc2)s1`?
D2 PAM-1: -7; D2 PAM-2: -3; D2 antag: 4; D2 ag-1: -1; D2 ag-2: -1
